VACV Venus inh: vaccinia inhibition (Venus reporter); Vaccinia virus Venus reporter expression, fluorescence; Potency, µM (highest dose often 36.5 µM), for the others: top-dose activity change, negative = inhibition, hits mostly inhibitors; hit rate 0.46% among 330,000; calls by dose curve; tested in A549 cells; note: potency is the fitted concentration of half-maximal effect; nearly all actives have a fitted effect of over 30% in size
HCMV inh: human cytomegalovirus inhibition; HFF cells, HCMV-luciferase reporter, 72 h; stronger effect = lower value; activity change, negative = inhibition, % at 57.5 µM; hit rate 4.5% among 410,000; in the data active = activity change below about -60%; inconclusive = no clear call, values can overlap the other calls; inactive = above about -39%
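Human foreskin fibroblasts infected with luciferase-reporter HCMV at MOI 1 PFU/cell, compounds at two doses. Luciferase measured 72 h post infection; normalized to buffer-only basal and Salinomycin (10uM) controls.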
VACV mCherry inh: vaccinia inhibition (mCherry reporter); Vaccinia virus mCherry reporter infection, fluorescence; Potency, µM (highest dose often 36.5 µM), without a hit: at the highest dose activity change, negative = inhibition, hits mostly inhibitors; AID 720579; hit rate 0.63% among 310,000; calls by dose curve; tested in A549 cells; note: potency is the fitted concentration of half-maximal effect; nearly all actives have a fitted effect of over 35% in size
FMDV inh: foot and mouth disease virus antiviral activity. FMDV antiviral cell-based qHTS. Potency, µM (top dose mostly 57.9 µM), without a hit: at the top dose activity change, negative = inhibition, most hits filed as inhibitors. hit rate 1.2% among 410,000. AID 1159524; calls by dose curve; tested in HEK293T cells; note: read-out not given here; potency is the fitted concentration of half-maximal effect; nearly all actives have a fitted effect of over 45% in size
Marburg entry inh: inhibitors of Marburg virus binding or cell entry | Marburg virus pseudotyped entry inhibition, cell reporter | Potency, µM (top dose mostly 37.8 µM), for the others: at the top dose activity change, negative = inhibition, actives largely listed as inhibitors | hit rate 1.8% among 300,000 | AID 540276; calls by dose curve; tested in HEK293 cells; note: potency is the fitted concentration of half-maximal effect
Lassa entry inh: blocks Lassa virus binding to or entry into cells; Lassa virus pseudotype entry inhibition, cell reporter; Potency, µM (top dose mostly 37.9 µM), for inactives: at the highest dose activity change, negative = inhibition, hits mostly inhibitors; hit rate 1.2% among 300,000; AID 540256; calls by dose curve; tested in HEK293 cells; note: potency is the fitted concentration of half-maximal effect; nearly all actives have a fitted effect of over 50% in size
Starred values were filed as active, the others as inactive; i = inactive; ? = inconclusive; · = not tested or not shown; ! = not confirmed by another sample; [ ] = dose if it differs, or a comment. Sampled rows, rich in hits. Any-hit rate of the full collection: about 6.5%. % is set by controls: 0 for no effect and ±100 for the full control effect.

SMILES	VACV Venus inh	HCMV inh	VACV mCherry inh	FMDV inh	Marburg entry inh	Lassa entry inh
COC(=O)C1=C2CCCO[C@H]2[C@@H]2[C@@H](C)[C@H](OC)c3ccccc3[C@@H]12	·	·	·	·	2%[14.2 µM]	·
CC(NC(=S)NC1CCCCC1)c1ccc(C(C)(C)C)cc1 (configuration not stated)	?	-97*	-18%	0%	?	?
CC(C)C(=O)OCc1cc(=O)n2nc(C3CCCCC3)sc2n1	4%	23	9%	-3%	·	-2%[46.1 µM]
C[C@@H]1Cc2c(O)c(O)cc(O)c2C(=O)O1	2%	·	-4%	-10%	·	·
CCOc1cc2c(cc1OCC)-n1cccc1C(c1ccc(C(C)C)cc1)NC2 (configuration not stated)	-12%	-68*	?	?	?	?
COc1ccc2c(c1)-c1nc(NC(=O)c3ccc(OC)c(Br)c3)sc1CC2	-9%	-32	-18%	0%	-33%[46.1 µM]	-26%[46.1 µM]
Clc1cnc(N/N=C/c2cccs2)c(Cl)c1	?	52	-10%[1.46 µM]	17%	?	?
CC(NC(=O)c1ccc(Cn2c(=O)c3cccn3c3cccnc32)cc1)c1ccccc1 (configuration not stated)	-23%	-16	-24%	-9%	·	9%[46.1 µM]
Cc1nc(N/N=C\c2ccc3c(c2)OCO3)sc1C	?	98	16µM*	23%	21%[46.1 µM]	6%[46.1 µM]
COc1ccc(C(=O)c2ccc(N3CCN(C(=O)c4ccc(F)cc4)CC3)c(F)c2)cc1Br	-17%	-88*	-8%[1.46 µM]	?	7%	-14%
COC(=O)C(c1ccccc1)(c1cn(C)c2cc(Br)ccc12)C(Nc1ccccc1)c1ccccc1 (configuration not stated)	·	-7	·	·	·	·
CCOc1ccc(C(=O)NC2CC(=O)N(c3ccc(C)cc3)C2)cc1OCC (configuration not stated)	-5%[7.34 µM]	-21	-8%[7.34 µM]	-10%	·	17%[46.1 µM]
C/C(CC(=O)Nc1ccccn1)=N\NC(=O)c1ccccc1O	-12%	-91*	4µM*	29%	?	?
Cc1ccc2c(c1)C(c1ccc(F)cc1)N(C(=O)COc1ccc(Cl)cc1Cl)CC(=O)N2 (configuration not stated)	-22%	-60*	-18%	?	?	?
Cc1cc([N+](=O)[O-])ccc1NC(=O)C[n+]1ccc(N(C)C)cc1	-12%	-100*	-3%	-12%	-23%[46.1 µM]	-14%
CCN1C/C(=C\c2cccc([N+](=O)[O-])c2)C(=O)/C(=C/c2cccc([N+](=O)[O-])c2)C1	-7%	-100*	i	1.1µM*	?	2.5µM*
COc1ccc2c(c1)Cc1sc(NC(=O)c3cccc(Cl)c3)nc1-2	?	-27	?	?	·	20%[46.1 µM]
Cc1cccc(N2CCN(C(c3ccc(F)cc3)c3nnc(-c4ccccc4)o3)CC2)c1C (configuration not stated)	-13%	4	-5%	-27%	?	?
CCn1c(-c2ccccc2F)nc2cc(C(=O)N3CCNC(=O)C3CC(=O)OC)cc(NC(C)=O)c21 (configuration not stated)	10%	·	2%	2%	·	·
Cc1ccc(Nc2nc(-c3c(C)nc4ccccn34)cs2)cc1	10µM*	-101*	?	25µM*	-41%	?
CC(=O)Nc1ccc(NC(=O)COC(=O)c2c3c(nc4ccccc24)CCN(Cc2ccccc2)C3)cc1	-29%	26	?	?	?	?
CC(Sc1nc2ccccc2[nH]1)C(=O)Nc1ccccc1F (configuration not stated)	-6%	-73*	-3%	-16%	?	14%[46.1 µM]
COc1cc(-c2nnc(-c3ccccc3)o2)cc(OC)c1OC	-18%	27	-1%	-16%	?	?
O=[N+]([O-])c1cccc(-c2csc(N/N=C/c3cccc(O)c3)n2)c1	?	-35	?	?	?	7.9µM*
Cc1occc1C(=O)N1CCCC(Nc2ccc(C(C)C)cc2)C1 (configuration not stated)	-23%	-65*	-26%	0%	?	7%
SMILES	VACV Venus inh	HCMV inh	VACV mCherry inh	FMDV inh	Marburg entry inh	Lassa entry inh
CCC(c1nc2ccccc2[nH]1)n1c(-c2ccc3ccccc3c2)nc2ccccc21 (configuration not stated)	-12%	-13	-4%	-7%	·	·
O=C1Nc2ccccc2C1(O)c1ccccc1 (configuration not stated)	·	-16	·	-16%	·	·
CC12C=C(C=CCCc3ccco3)C(C)(C1)C(CCc1ccco1)CC2=O (configuration not stated)	·	·	·	·	-6%[14.2 µM]	·
O=[N+]([O-])c1ccc(CN2CCN(c3ncccn3)CC2)cc1	·	?	·	-13%	·	·
COCCCn1c(-c2ccc(OC)cc2)cc(C(=O)NC2CCCCCCC2)c1C	-27%	-65*	?	-3%	?	?
Cc1cc(C)n2nc(CNC(=O)c3ccccc3Cl)nc2n1	2%	25	-3%	-6%	-8%[46.1 µM]	17%[46.1 µM]
O=C(C1CCN(S(=O)(=O)c2cccc3cccnc23)CC1)N1CCN(c2ccc(Cl)cc2)CC1	-24%	-79*	8%	-30%	3%	·
O=C1CC(c2ccccc2Cl)CC(O)=C1C=Nc1ccccc1 (configuration not stated)	-13%	-73*	-14%	10%	-15%	?
CC1(c2ccccc2)NC(=O)N(CC(=O)NCCC2=CCCCC2)C1=O (configuration not stated)	-4%	-69*	-16%	8%	13%	21%
CCOC(=O)C1=C(CS(=O)(=O)c2ccc(F)c(C)c2)NC(=O)NC1c1ccccc1OC (configuration not stated)	0%	-30	-5%	-13%	-1%[46.1 µM]	-8%[46.1 µM]
COc1ccccc1NC(=O)c1sc(-c2ccc(Cl)cc2)cc1N	-8%[7.34 µM]	15	-4%[7.34 µM]	3%	9%[46.1 µM]	28%[46.1 µM]
C=CCN=C(C)C1=C(O)CCC1=O	-10%	24	·	3%	10%	?
NS(=O)(=O)c1cccc(NC(=O)CSc2nn(-c3ccccc3)c(=S)s2)c1	?	-20	?	?	?	?
Cc1cccc(N2CCN(C(=O)C3CCN(c4ncnc5c4nc4n5CCCCC4)CC3)CC2)c1C	?	-77*!	-26%	20µM*	·	?
Cc1cc(N(C)NC(=S)Nc2ccccc2)nc(C)n1	-7%	-91*	i	-6%	18%	0%
O=[N+]([O-])c1ccc(O)c(/C=N/Nc2nc3ccccc3[nH]2)c1	?	-99*	8.9µM*	11%	2.8µM*	3.5µM*
COc1ccc(C(=O)/C=C/c2ccccc2)cc1	-8%	·	-18%	12%	·	·
COc1ccc(/C=N/Nc2cc(N(C)C)nc(N(C)C)n2)cc1	-29%	36	-23%	?	4.5µM*	?
COc1ccccc1-c1ccc(C(=O)N2CCC(N3CCc4ccccc4C3)CC2)c(N(C)CC2COCCO2)n1 (configuration not stated)	12%	·	-1%	1%	·	·
